Assay [1] deals with Wnt5a (protein binding on small-molecule microarray). The experiment in a line: small molecules binding Wnt5a protein – biophysical, small-molecule microarray, 635/667 nm fluorescence, primary screen (AID 1142).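 Also: fluorescence read at 667 nm with signal to noise per printed feature.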 The conditions noted are these: 635 nm fluorescence, higher = more signal.
Assay [2] can be described thus: ATP-based viability of Huh7 replicon cells – cell-based, CellTiter-Glo luminescence, basal, 48 h, cytotoxicity control for HCV replication inhibitor project, primary screen (AID 1143).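 Also: Huh7 hepatoma cells carrying a hepatitis C replication reporter with no stimulus; test concentration not given here.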 Conditions: higher = more signal, called active from +8 up or from −8 down. In general terms: In antiviral work, replicon cells carry a viral genome segment that copies itself.
The nature of assay [3]: Pseudomonas biofilm growth suppression – PAO1 strain, BacTiter-Glo luminescence, LB-PBS, primary screen (AID 1144). Conditions: P. aeruginosa PAO1 biofilm, 12 h, higher = more signal.
A short description of assay [4]: basal CRE-LacZ reporter activity in PC12 – cell-based, unstimulated, primary screen (AID 1145). The conditions noted are these: no forskolin, luminescence, 4.5 h, higher = more signal, called active from +8 up or from −8 down.
A short description of assay [5]: forskolin-driven CRE-LacZ activity in PC12 – cell-based, CRE-LacZ reporter, forskolin-stimulated, primary screen (AID 1146).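 Also: PC12 cells with 6xCRE LacZ reporter stimulated by forskolin 10 µM; beta-galactosidase reporter signal reflecting CREB driven transcription.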 Conditions: luminescence, 4.5 h, higher = more signal, called active from +8 up or from −8 down.
For assay [6], the target named is Streptavidin (Streptomyces avidinii) (UniProt P22629). The experiment in a line: compounds binding control protein streptavidin – biophysical, small-molecule microarray, 635/667 nm fluorescence, artefact control for SMM compound annotation, primary screen (AID 1147).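 Also: signal reflects streptavidin binding to arrayed compounds as a control protein.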 The conditions noted are these: higher = more signal.
Assay [7] can be described thus: probe aInhba binding on compound microarray – biochemical, small-molecule microarray, 635/667 nm fluorescence, primary screen (AID 1148).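 Also: score merges 667nm spot fluorescence with signal-to-noise for antibody binding to printed compounds.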 Conditions: higher = more signal.
For assay [8], the target named is Torsin-1A (Homo sapiens) (UniProt O14656). Briefly: TOR1A wild-type binding on microarray – cell lysate, small-molecule microarray, lysate, 635/667 nm, primary screen (AID 1149). Conditions: COS7 hTOR1A-WT lysate, 635 nm fluorescence, higher = more signal.
The target is the same in assay [9]. Briefly: torsin A mutant lysate binding on microarrays – cell lysate, small-molecule microarray, COS7 lysate, 635/667 nm fluorescence, primary screen (AID 1150).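 Also: score pools 667 nm emission and signal to noise measuring lysate protein binding.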 Conditions: COS7 hTOR1A mutant lysate, 635 nm fluorescence, higher = more signal.
Assay [10] concerns Sonic hedgehog protein (Shh). The experiment in a line: Sonic hedgehog microarray binding compounds – biochemical, small-molecule microarray, 635/667 nm fluorescence, primary screen (AID 1151).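 Also: Shh protein binding to compounds spotted on small-molecule microarray slides; score combines spot fluorescence intensity with signal-to-noise across triplicate slides.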 The conditions noted are these: 635 nm fluorescence, higher = more signal.
The nature of assay [11]: optical density shifts of acrAB sulA E. coli – strain DRC41, OD650, 48 h, E. coli filamentation inducer project, primary screen (AID 1152).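 Also: E. coli MC1000 strain DRC41 lacking acrAB efflux pump and sulA.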 The conditions noted are these: higher = more signal, called active from +8 up or from −8 down.
Assay [12] is described as follows: probe aLefty1 binding on compound microarray – biochemical, small-molecule microarray, 635/667 nm fluorescence, primary screen (AID 1153).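 Also: score merges spot fluorescence with signal-to-noise ratio from the scanned slide images.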 The conditions noted are these: higher = more signal.
Assay [13] can be described thus: plasmodial surface anion channel blockers, osmotic lysis – cell-based, P. falciparum Indochina, OD700, 1 h, primary screen (AID 1154). The conditions noted are these: P. falciparum Indochina infected RBC osmotic lysis, higher = more signal, called active from +8 up or from −8 down.
Assay [14] in a line: plasmodial surface anion channel blockers, osmotic lysis – cell-based, P. falciparum Indochina, OD700, 2 h, primary screen (AID 1155).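 Also: lysis reports solute entry through the parasite surface anion channel PSAC.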 Conditions: P. falciparum Indochina infected erythrocytes, higher = more signal, called active from +8 up or from −8 down.
Assay [15] is described as follows: changes in parasitized red cell lysis, either direction – P. falciparum Indochina, OD700, 3 h, PSAC antagonist project, primary screen (AID 1156). The conditions noted are these: P. falciparum-infected erythrocytes, osmotic lysis, higher = more signal, called active from +8 up or from −8 down.
A short description of assay [16]: plasmodial surface anion channel blockers, osmotic lysis – cell-based, P. falciparum Indochina, OD700, 18 h, primary screen (AID 1157). The conditions noted are these: P. falciparum Indochina infected erythrocytes, osmotic lysis OD700, 18 h; higher = more signal, called active from +8 up or from −8 down.
Assay [17] can be described thus: S6 kinase pathway phospho-S6 level changes – cell-based, A549, cytoblot, luminescence, serum-stimulated, primary screen (AID 1158).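 Also: serum-stimulated A549 lung adenocarcinoma cells; signal is phosphorylated S6 detected by cytoblot immunostaining with HRP secondary.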 The conditions noted are these: 5 h, higher = more signal.
In assay [18] the target is NADPH oxidase 2 (Homo sapiens) (UniProt P04839). The experiment in a line: compounds shifting NOX2 Amplex Red fluorescence – cell-based, HEK293-NOX2, PMA-stimulated, NOX inhibitor project, primary screen (AID 1159). Also: test concentration not given here. Conditions: 45 min, higher = more signal, called active from +8 up or from −8 down.
Assay [19] deals with NADPH oxidase 4 (Homo sapiens) (UniProt Q9NPH5). Briefly: compounds shifting NOX4 Amplex Red fluorescence – cell-based, HEK293-NOX4, tetracycline-induced, NOX inhibitor project, primary screen (AID 1160). Conditions: HEK293-NOX4, Amplex Red H2O2 fluorescence, 45 min; higher = more signal, called active from +8 up or from −8 down.
Assay [20] deals with NADPH oxidase 5 (Homo sapiens) (UniProt Q96PH1). The experiment in a line: compounds shifting NOX5 Amplex Red fluorescence – cell-based, HEK293-NOX5, NOX inhibitor project, primary screen (AID 1161). The conditions noted are these: HEK293-NOX5, ionomycin, 45 min, higher = more signal.

Activity calls are given as the source filed them. Unless noted, no rule for the calls is given here.

Chain of NADPH oxidase 2 (Homo sapiens) (P04839 whole entry, looked up): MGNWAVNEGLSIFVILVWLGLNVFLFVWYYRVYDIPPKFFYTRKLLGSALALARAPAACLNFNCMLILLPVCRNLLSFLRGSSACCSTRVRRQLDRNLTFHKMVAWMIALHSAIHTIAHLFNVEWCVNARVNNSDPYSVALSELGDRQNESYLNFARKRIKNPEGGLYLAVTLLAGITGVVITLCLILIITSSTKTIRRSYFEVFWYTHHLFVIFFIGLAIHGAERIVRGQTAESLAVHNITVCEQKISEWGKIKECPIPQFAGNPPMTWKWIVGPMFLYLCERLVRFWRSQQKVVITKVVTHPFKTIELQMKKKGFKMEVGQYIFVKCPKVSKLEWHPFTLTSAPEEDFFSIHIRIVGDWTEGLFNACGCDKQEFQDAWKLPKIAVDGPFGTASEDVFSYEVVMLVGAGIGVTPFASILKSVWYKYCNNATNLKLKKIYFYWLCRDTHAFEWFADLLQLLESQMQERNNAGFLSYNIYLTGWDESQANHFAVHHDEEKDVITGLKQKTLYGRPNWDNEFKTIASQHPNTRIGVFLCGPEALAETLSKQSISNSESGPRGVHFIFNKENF
Chain of Streptavidin (Streptomyces avidinii) (P22629 whole entry, looked up): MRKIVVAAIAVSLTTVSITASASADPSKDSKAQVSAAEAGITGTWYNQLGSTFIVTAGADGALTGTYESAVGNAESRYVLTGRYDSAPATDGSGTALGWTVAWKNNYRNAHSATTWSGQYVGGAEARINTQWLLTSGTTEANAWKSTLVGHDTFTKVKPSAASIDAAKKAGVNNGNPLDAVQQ
Chain of NADPH oxidase 4 (Homo sapiens) (Q9NPH5 whole entry, looked up): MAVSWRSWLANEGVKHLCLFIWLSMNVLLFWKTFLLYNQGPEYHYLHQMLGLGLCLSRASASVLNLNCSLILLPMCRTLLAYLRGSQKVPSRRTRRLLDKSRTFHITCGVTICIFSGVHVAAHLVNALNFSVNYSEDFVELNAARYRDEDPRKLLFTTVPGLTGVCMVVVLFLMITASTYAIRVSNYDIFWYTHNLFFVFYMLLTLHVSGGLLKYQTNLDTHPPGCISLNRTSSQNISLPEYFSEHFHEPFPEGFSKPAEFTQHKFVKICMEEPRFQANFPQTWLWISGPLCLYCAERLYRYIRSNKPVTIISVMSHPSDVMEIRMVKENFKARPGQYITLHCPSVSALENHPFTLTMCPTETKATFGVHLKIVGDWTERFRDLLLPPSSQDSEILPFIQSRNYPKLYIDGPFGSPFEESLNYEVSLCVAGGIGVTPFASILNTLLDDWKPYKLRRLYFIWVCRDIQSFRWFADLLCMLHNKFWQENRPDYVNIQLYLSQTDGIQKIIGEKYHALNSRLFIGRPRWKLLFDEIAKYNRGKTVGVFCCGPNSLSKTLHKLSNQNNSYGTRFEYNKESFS
Chain of Torsin-1A (Homo sapiens) (O14656 whole entry, looked up): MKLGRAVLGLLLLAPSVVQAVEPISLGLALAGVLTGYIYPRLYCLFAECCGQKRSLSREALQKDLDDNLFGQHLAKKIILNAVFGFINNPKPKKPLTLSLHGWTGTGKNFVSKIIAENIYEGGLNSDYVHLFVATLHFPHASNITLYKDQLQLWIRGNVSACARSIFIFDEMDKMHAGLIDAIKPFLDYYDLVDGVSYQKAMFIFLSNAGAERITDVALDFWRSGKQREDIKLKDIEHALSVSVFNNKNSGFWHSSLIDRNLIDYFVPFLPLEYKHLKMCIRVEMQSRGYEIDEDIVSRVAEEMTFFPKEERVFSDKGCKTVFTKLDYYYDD
Chain of NADPH oxidase 5 (Homo sapiens) (Q96PH1 whole entry, looked up): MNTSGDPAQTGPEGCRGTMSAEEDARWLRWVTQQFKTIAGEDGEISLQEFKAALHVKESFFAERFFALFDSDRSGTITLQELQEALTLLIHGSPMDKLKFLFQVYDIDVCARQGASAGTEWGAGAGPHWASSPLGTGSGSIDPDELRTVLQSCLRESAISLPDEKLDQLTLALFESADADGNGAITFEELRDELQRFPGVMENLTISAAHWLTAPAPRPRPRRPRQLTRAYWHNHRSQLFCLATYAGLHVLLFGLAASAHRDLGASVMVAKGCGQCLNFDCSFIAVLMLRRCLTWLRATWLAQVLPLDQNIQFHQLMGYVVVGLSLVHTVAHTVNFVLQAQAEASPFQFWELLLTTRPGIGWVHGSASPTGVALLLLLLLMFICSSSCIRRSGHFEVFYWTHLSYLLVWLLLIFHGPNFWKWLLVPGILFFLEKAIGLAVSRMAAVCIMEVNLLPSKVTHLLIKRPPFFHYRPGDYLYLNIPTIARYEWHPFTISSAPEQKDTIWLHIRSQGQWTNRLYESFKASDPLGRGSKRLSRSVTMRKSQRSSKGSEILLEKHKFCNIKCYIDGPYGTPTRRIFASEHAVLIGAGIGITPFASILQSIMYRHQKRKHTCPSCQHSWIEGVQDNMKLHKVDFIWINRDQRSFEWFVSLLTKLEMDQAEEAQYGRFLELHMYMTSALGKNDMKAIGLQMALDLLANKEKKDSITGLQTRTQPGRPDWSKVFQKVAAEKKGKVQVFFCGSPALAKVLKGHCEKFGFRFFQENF

In the case of `COC(=O)[C@]1(Cc2ccccc2N=[N+]=[N-])N=C(c2ccc(OCCCO)cc2)O[C@@H]1c1ccccc1CN=[N+]=[N-]`, the composite z-score in [1] worked out at 0.65; in assay [6] it was 0.127; in assay [7], 0.122; in assay [8], 1.12; in assay [9] it was 0.085; in assay [10], 0.754. In assay [12], this compound displayed a composite z-score of -0.0012. Further, the z-score is -3.74 (inactive) in assay [2]; -0.923 (inactive) in assay [3]; -0.137 (inactive) in assay [4]; 0.0992 (inactive) in assay [5]; -1.01 (inactive) in assay [11]; 22.2 (active) in assay [13]. Also, the z-score was 9.37 (active) in assay [14]; -0.732 (inactive) in [15]; 2.26 (inactive) in assay [16]; 0.76 in [17]; -2.97 (inactive) in [18]; 0.167 (inactive) in assay [19]. Besides, the z-score in assay [20] was -2.43.

With `Cc1ccc(S[C@]2(C(=O)NCc3ccccc3)CC(=O)N(Cc3ccccc3Cl)[C@@H]2c2ccc(CO)cc2)cc1`, the composite z-score in [1] is -0.132; in assay [6], -0.744; in [7], 0.298; in assay [8], 0.163; in assay [9], 0.0869; in assay [10], 0.469. This compound also came in with a composite z-score in [12] of -0.0536. Also, the z-score in [2] is -1.87 (inactive); in assay [3], -0.491 (inactive); in assay [4], -0.0512 (inactive); in assay [5], -0.226 (inactive); in assay [11], -0.71 (inactive); in assay [13] it was 3.22 (inactive). Moreover, the z-score in assay [14] is 0.328 (inactive); in assay [15] it was 2.98 (inactive); in [16] it was 0.254 (inactive); in assay [17], -0.121; in [18], -0.703 (inactive); in assay [19], -0.666 (inactive). In addition, in assay [20], the z-score is -0.778.

Regarding `C=C(C(=O)CC[C@@H](OC(=O)c1ccccc1-c1ccccc1C(=O)O)c1cccc(OCCO)c1)C(C)C`, the composite z-score is 0.655 in assay [1]; -0.364 in assay [6]; 0.0391 in assay [7]; 2.85 in assay [8]; 1.59 in assay [9]; 1.95 in assay [10]. Further, in assay [12], the composite z-score came out at 0.262. The z-score is 0.954 (inactive) in assay [2]; -0.417 (inactive) in [3]; 2.16 (inactive) in [4]; 2.88 (inactive) in assay [5]; 0.272 (inactive) in assay [11]; 4.83 (inactive) in assay [13]. In addition, the z-score is 0.407 (inactive) in assay [14]; 0.51 (inactive) in [15]; 0.233 (inactive) in [16]; -0.205 in assay [17]; 3.11 (inactive) in assay [18]; 1.06 (inactive) in assay [19]. For the same compound, the z-score in assay [20] is -0.442.

On to `COc1ccc(C(O)C2C=CC3C(=O)N(C)C(=O)C3N2Nc2ccccc2)cc1` (stereo not given), for which the composite z-score in assay [1] was -0.0927; in assay [6] it was 1.41; in assay [7], 0.195; in [8] it was 0.271; in assay [9], 0.994; in assay [10], 0.011. Further, the composite z-score in [12] worked out at 0.211. Also, the z-score in assay [2] is -2.05 (inactive); in assay [3] it was -0.371 (inactive); in assay [4], -0.143 (inactive); in [5], 0.459 (inactive); in assay [11], -0.485 (inactive); in assay [13] it was 0.929 (inactive). Also, the z-score in [14] was 0.865 (inactive); in assay [15], 0.213 (inactive); in assay [16], 0.973 (inactive); in assay [17], -0.423; in assay [18], -1.26 (inactive); in [19], -2.67 (inactive). For the same compound, in [20], the z-score is -1.96.

As for `C=CC[C@]1(C(=O)NCC(O)CO)N=C(c2ccc(OCCCO)cc2)O[C@H]1c1ccccc1CN=[N+]=[N-]` (stereo not given in full), the composite z-score in assay [1] is 0.176; in [6], 0.184; in [7], 0.249; in [8], 0.598; in assay [9], 2.58; in assay [10], -0.803. In addition, in assay [12], the composite z-score stood at 0.104. Besides, the z-score is -0.627 (inactive) in assay [2]; 0.381 (inactive) in assay [3]; 0.652 (inactive) in assay [4]; -0.163 (inactive) in [5]; 0.0715 (inactive) in assay [11]; 15.7 (active) in assay [13]. The z-score is 1.44 (inactive) in assay [14]; 4.83 (inactive) in [15]; 0.839 (inactive) in assay [16]; -0.99 in [17]; 0.871 (inactive) in assay [18]; 0.0808 (inactive) in assay [19]. For the same compound, the z-score in assay [20] is -0.704.

With `[N-]=[N+]=NCc1ccccc1[C@H]1OC(c2ccc(OCCCO)cc2)=N[C@@]1(CCS(=O)(=O)c1ccccc1)C(=O)O`, the composite z-score in [1] was -0.0632; in [6] it was 0.729; in [7], -0.13; in [8], -0.359; in assay [9] it was 0.622; in [10] it was -1.37. Further, in assay [12], the composite z-score stood at 0.328. Also, the z-score in assay [2] is -0.0569 (inactive); in assay [3], 0.637 (inactive); in [4] it was -0.435 (inactive); in [5] it was -0.427 (inactive); in assay [11], -0.123 (inactive); in [13], 20.5 (active). Moreover, the z-score in assay [14] is 6 (inactive); in assay [15], 0.471 (inactive); in assay [16] it was 1.06 (inactive); in assay [17] it was -0.497; in [18], 1.09 (inactive); in assay [19], 1.09 (inactive). Besides, the z-score in [20] is 2.1.

With `C=C[C@H](OC)[C@@H](O)c1ccc(OC)c(O)c1`, the composite z-score in assay [1] is -0.444; in assay [6] it was -1.56; in [7], -0.29; in [8], -0.874; in assay [9], -0.695; in [10], -0.734. Besides, the composite z-score in assay [12] was -0.169. In addition, the z-score in assay [2] is 0.97 (inactive); in assay [3] it was -1.34 (inactive); in [4] it was 0.222 (inactive); in assay [5] it was -0.904 (inactive); in assay [11], 0.169 (inactive); in assay [13], -0.258 (inactive). The z-score was 0.352 (inactive) in [14]; -0.658 (inactive) in assay [15]; 0.207 (inactive) in assay [16]; -0.425 in [17]; -2.15 (inactive) in assay [18]; -0.986 (inactive) in assay [19]. In [20], the z-score was -0.556.

Consider `CCOC(=O)C[C@H]1[C@H](OC(=O)c2ccc(-c3ccccc3)cc2)[C@@H](NC(=O)c2ccc(-c3ccccc3)cc2)c2cc(OCCCO)ccc2N1C(=O)c1ccccc1`, for which the composite z-score is 0.131 in assay [1]; 0.763 in assay [6]; 0.108 in assay [7]; 0.134 in assay [8]; 0.987 in [9]; 0.921 in assay [10]. The same compound gave a composite z-score in assay [12] of 0.0437. Besides, the z-score was -0.212 (inactive) in assay [2]; -0.00979 (inactive) in assay [3]; -0.724 (inactive) in assay [4]; 0.659 (inactive) in [5]; -0.825 (inactive) in [11]; 0.744 (inactive) in assay [13]. The z-score was 0.745 (inactive) in assay [14]; -0.392 (inactive) in assay [15]; 0.678 (inactive) in assay [16]; -0.0382 in [17]; 0.546 (inactive) in assay [18]; -1.29 (inactive) in assay [19]. Also, the z-score in [20] was -0.655.
